Reference: the supplement of paper PMC10338343
± gives the standard deviation.

system: EfPiwi piRISC loaded with L1MC piRNA (26 nt); experiment: pre-steady-state target cleavage rate (min^-1); auxiliary factor: 500 nM Ephydatia muelleri Gtsf1; guide: L1MC piRNA 5'p-UAACUAAAUACUAUGCAAGCUGUAGG; MIWI and MILI are mouse PIWI proteins and EfPiwi is from a freshwater sponge; tags in brackets are library labels; higher = faster piRNA-guided slicing of the target
Summary of the method: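 Reactions were run for 0–8 or 0–960 min at 33 °C in HEPES–potassium acetate buffer, combining 1 nM active affinity-purified piRISC with one synthetic guide, […] transcribed, DNA-blocked target RNA library and, in some cases, 500 nM GTSF1 partner protein. Sequencing of uncleaved targets followed, with normalisation to depth and to weakly complementary targets. Three trials were pooled, k3 was capped at 0.0001 min^-1, and the pre-steady-state cleavage rate was taken from a burst-and-steady-state fit.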

Row | Sequence | pre-steady-state target cleavage rate
1 | UCCUGCUACAGCUUGGUAAGUAUUUAGUUA | 0.00341 ± 0.0025
2 | UCCUGCUACAGCAUGCAUAGUAUUAAGUUA | 0.00828 ± 0.0024
3 | UCCUGCUACAGCUUGCAUAGUUAUUAGUAA | 0.00306 ± 0.0017
4 | UCCUGGAUGAGCUUGGAUAGUAUUUAGAAA | 0.00463 ± 0.0034
5 | UCCUGGAUGUCGAACGUUACUAUUUAGUUA | < 0.0001
6 | UCCUGGAACAACUUGCAUAGUAUUUAGUUA | 0.0809 ± 0.023
7 | UCCUCCUACAGCUUCAUAGUAUUUAGUUA | 0.0399 ± 0.015
8 | UCCUCCUACAGCUUCCAUAGUAUUUAGAAA | 0.00369 ± 0.0018
9 | UCCUGCUACAGCUUGCAUAGUAAAAAGUUA | 0.00305 ± 0.0016
10 | UCCUCCUUCAGCUUGCAUAGUAUUUAGUAA | 0.012 ± 0.005
11 | UCCUGGAUGAGCUUGCAUAGUUUUUAGAAA | 0.00315 ± 0.0019
12 | UCCUGGUACAGCUUGCAAAGUAUUAAGUUA | 0.00292 ± 0.0026
13 | UCCUGGAUGAGCUUGCAUACUAUUUAGAAA | 0.00478 ± 0.0029
14 | UCCUGGAUGAGGUUGCAUAGUAUUUAGAAA | 0.00315 ± 0.0029
15 | UCCUGGAACAGCUUGGAUAGUAUUUACAAA | 0.00254 ± 0.0019
16 | UCCUGGUACAGCUUGGAUAGUAUUUAGAAA | 0.00277 ± 0.0022
